The text below walks through data of PubChem BioAssay (NCATS).

Several values for one entry are separate records, joined by “and”; a condition that tells them apart may be missing. Equal entries are not always repeated. Results filed as inconclusive are left out. Activity calls are given as the source filed them. Unless noted, the call rests on the fitted dose curve.

One experiment deals with Glucocorticoid receptor (Homo sapiens) (UniProt P04150). The experiment is described as follows: qHTS assay for small molecule antagonists of glucocorticoid receptor signaling (AID 588533; active means well fitted inhibition curve with a large enough effect in the signal ratio, with a control signal flat, not every such curve was filed as active; the % refers to the signal ratio;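 further: cells stimulated with 2 nM dexamethasone as agonist; on the % scale 0 is the no-effect control and ±100 the full control effect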). The conditions noted are these: HeLa MMTV-bla, GRE beta-lactamase ratio, antagonist mode, 18 h; series mostly up to 76.8 µM; activity change, negative = inhibition: at the top concentration. The essentials: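 Antagonist-mode qHTS: compound titrations added to GRE-bla HeLa cells, then dexamethasone 2 nM final; 18 h, 37 C. CCF4 FRET fluorescence normalized to dexamethasone and DMSO; IC50 from Hill fit.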
Glucocorticoid receptor (Homo sapiens), sequence (P04150 whole entry, looked up): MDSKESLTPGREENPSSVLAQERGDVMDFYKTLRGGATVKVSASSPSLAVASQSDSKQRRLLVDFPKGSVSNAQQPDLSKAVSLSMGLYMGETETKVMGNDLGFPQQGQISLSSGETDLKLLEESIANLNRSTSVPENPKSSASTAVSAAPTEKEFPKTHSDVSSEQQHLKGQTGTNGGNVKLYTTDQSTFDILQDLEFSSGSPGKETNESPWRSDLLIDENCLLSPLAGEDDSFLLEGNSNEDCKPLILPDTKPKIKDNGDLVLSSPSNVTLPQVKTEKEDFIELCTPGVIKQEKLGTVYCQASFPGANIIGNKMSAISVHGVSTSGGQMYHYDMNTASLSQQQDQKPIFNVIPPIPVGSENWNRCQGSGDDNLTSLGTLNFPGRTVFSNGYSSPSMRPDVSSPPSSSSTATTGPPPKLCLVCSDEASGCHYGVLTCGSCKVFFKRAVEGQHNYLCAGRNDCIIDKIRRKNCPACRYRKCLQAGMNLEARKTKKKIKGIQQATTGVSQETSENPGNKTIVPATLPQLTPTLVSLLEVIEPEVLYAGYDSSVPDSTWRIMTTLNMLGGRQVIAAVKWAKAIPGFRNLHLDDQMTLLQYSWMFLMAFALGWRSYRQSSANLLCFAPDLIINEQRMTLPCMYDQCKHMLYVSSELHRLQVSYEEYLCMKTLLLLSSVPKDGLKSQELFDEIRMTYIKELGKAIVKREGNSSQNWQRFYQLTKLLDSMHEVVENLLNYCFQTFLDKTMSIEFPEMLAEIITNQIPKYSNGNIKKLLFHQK
For the compound `CCNc1nc(Cl)nc(NC(C)C)n1`, the “activity change, negative = inhibition” value is -6.96% (inactive).
As to `ClC1=C(Cl)C2(Cl)C3C4CC(C5OC45)C3C1(Cl)C2(Cl)Cl` (configuration not stated), the “activity change, negative = inhibition” value was -28.6% (inactive).
Take `ClC(Cl)=C(c1ccc(Cl)cc1)c1ccc(Cl)cc1`: the Potency result was “inactive”.
Turning to `ClC1=C(Cl)C2(Cl)C3C4C=CC(C4)C3C1(Cl)C2(Cl)Cl` (configuration not stated), the “activity change, negative = inhibition” value was -16% (inactive).
Turning to `O=C(O)COc1ccc(Cl)cc1Cl`, the Potency result was “inactive”.
As to `COC(=O)NC(=S)Nc1ccccc1NC(=S)NC(=O)OC`, the “activity change, negative = inhibition” value was 1.12% (inactive).
Same read-out and setting: next, `ClC1=C(Cl)C2(Cl)C3C(Cl)C=CC3C1(Cl)C2(Cl)Cl` (configuration not stated): 13.4% (inactive).
`CNC(=O)O/N=C/C(C)(C)SC`: the Potency entry was “inactive”.
Regarding `c1ccc(N=Nc2ccccc2)cc1`, the “activity change, negative = inhibition” value is 7.8% (inactive).

A further experiment deals with Peroxisome proliferator-activated receptor delta (Homo sapiens) (UniProt Q03181). The experiment is described as follows: qHTS assay for small molecule agonists of peroxisome proliferator-activated receptor delta signaling (AID 588534).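 Further: 0% = DMSO basal wells and 100% = positive control agonist at 10 µM.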 The conditions noted are these: HEK293T PPARdelta-UAS-bla, beta-lactamase ratio, 18 h; series mostly up to 76.7 µM; activation: at the top concentration. In short, it runs like this: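 Reporter cells were plated and held 5 hrs at 37 C before compounds were added. After 18 hrs at 37 C, CCF4 dye was loaded for 2 hrs at RT and fluorescence measured.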
Peroxisome proliferator-activated receptor delta (Homo sapiens), sequence (Q03181 whole entry, looked up): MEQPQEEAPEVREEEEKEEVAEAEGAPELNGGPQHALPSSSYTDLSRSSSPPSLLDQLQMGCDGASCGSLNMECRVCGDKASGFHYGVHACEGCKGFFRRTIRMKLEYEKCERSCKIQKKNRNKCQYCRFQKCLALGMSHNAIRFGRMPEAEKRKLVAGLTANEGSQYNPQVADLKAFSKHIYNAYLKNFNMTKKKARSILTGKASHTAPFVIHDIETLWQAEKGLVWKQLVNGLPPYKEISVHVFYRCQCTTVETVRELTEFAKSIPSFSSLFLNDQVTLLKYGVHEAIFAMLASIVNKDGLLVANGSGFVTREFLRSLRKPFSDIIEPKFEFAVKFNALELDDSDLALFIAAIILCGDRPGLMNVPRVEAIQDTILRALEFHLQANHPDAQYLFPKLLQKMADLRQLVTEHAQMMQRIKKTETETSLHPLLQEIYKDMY
Turning to `CCNc1nc(Cl)nc(NC(C)C)n1`, the result was inactive.
Turning to `ClC1=C(Cl)C2(Cl)C3C4CC(C5OC45)C3C1(Cl)C2(Cl)Cl` (configuration not stated), the “activation” value was 8.89% (inactive).
As for `ClC(Cl)=C(c1ccc(Cl)cc1)c1ccc(Cl)cc1`, the outcome was inactive.
As to `ClC1=C(Cl)C2(Cl)C3C4C=CC(C4)C3C1(Cl)C2(Cl)Cl` (configuration not stated), the “activation” value is -5.91% (inactive).
For the compound `COC(=O)NC(=S)Nc1ccccc1NC(=S)NC(=O)OC`, the outcome was inactive.
With `COP(=S)(OC)Oc1ccc([N+](=O)[O-])cc1`, the outcome was inactive.
Turning to `C=CCc1ccc(OC)cc1`, the “activation” value is 9.07% (inactive).
For the compound `ClC1=C(Cl)C2(Cl)C3C(Cl)C=CC3C1(Cl)C2(Cl)Cl` (configuration not stated), the “activation” value was -13.2% (inactive).
For the compound `CNC(=O)O/N=C/C(C)(C)SC`, the result was inactive.
As to `CCc1cccc(CC)c1N(COC)C(=O)CCl`, the outcome was inactive.

Test system in the next experiment: not listed separately
The experiment is described as follows: qHTS assay for small molecule antagonists of peroxisome proliferator-activated receptor delta signaling (AID 588535; active means well fitted inhibition curve with a large enough effect in the signal ratio, with a control signal flat, not every such curve was filed as active; the % refers to the signal ratio;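 on max response: cells co-treated with a PPAR-delta agonist as stimulator during compound exposure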). The conditions noted are these: HEK293T PPARd-UAS-bla, beta-lactamase FRET ratio, 18 h; 460 nm channel. In short, it runs like this: (§1)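 Cell-based beta-lactamase assay in antagonist mode: 4000 HEK293T PPAR-delta-UAS-bla cells per well, 5 hr preincubation then 18 hr compound incubation at 37 C. IC50 obtained by Hill equation fitting.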
With `ClC(Cl)=C(c1ccc(Cl)cc1)c1ccc(Cl)cc1`, the max response was 6.36% and 34.1%.
Take `COC(=O)NC(=S)Nc1ccccc1NC(=S)NC(=O)OC`: the max response is -30.4% and 40.5%.
For the compound `COP(=S)(OC)Oc1ccc([N+](=O)[O-])cc1`, the max response was -15.9%.
On the same count and under the same terms, next, `C=CCc1ccc(OC)cc1`: -9.08%; `ClC1=C(Cl)C2(Cl)C3C(Cl)C=CC3C1(Cl)C2(Cl)Cl` (configuration not stated): -19.5%; `CNC(=O)O/N=C/C(C)(C)SC`: -48.7% and -22%.

For a further experiment, the target named is Peroxisome proliferator-activated receptor delta (Homo sapiens) (UniProt Q03181). The experiment is described as above. Conditions: HEK293T PPARd-UAS-bla, beta-lactamase FRET ratio, 18 h; series mostly up to 76.7 µM; activity change, negative = inhibition: at the top concentration. In short, it runs like this: as §1
Take `ClC(Cl)=C(c1ccc(Cl)cc1)c1ccc(Cl)cc1`: the Potency result is “inactive”.
On the same count and under the same terms, next, `COC(=O)NC(=S)Nc1ccccc1NC(=S)NC(=O)OC`: “inactive”.
As for `COP(=S)(OC)Oc1ccc([N+](=O)[O-])cc1`, the “activity change, negative = inhibition” value was -15.5% (inactive).
Consider `C=CCc1ccc(OC)cc1`, for which the “activity change, negative = inhibition” value is -9.2% (inactive).
Still for that read-out and setting: next, `ClC1=C(Cl)C2(Cl)C3C(Cl)C=CC3C1(Cl)C2(Cl)Cl` (configuration not stated): -19.2% (inactive).
As for `CNC(=O)O/N=C/C(C)(C)SC`, the Potency entry was “inactive”.

A further experiment deals with Peroxisome proliferator-activated receptor gamma (Homo sapiens) (UniProt P37231). The experiment is described as follows: qHTS assay for small molecule agonists of peroxisome proliferator-activated receptor gamma signaling (AID 588536; active means well fitted curve in the direction sought with a large enough effect in the signal ratio, with a control signal flat, not every such curve was filed as active; the % refers to the signal ratio;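 further: 0% = DMSO basal wells and 100% = rosiglitazone at 2 µM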). Conditions: HEK293 PPARg-UAS-bla, beta-lactamase ratio, 16 h, percent of rosiglitazone response, DMSO as zero; series mostly up to 76.7 µM; activation: at the top concentration. The essentials: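 GeneBLAzer PPAR-gamma-UAS-bla HEK293 cells in 1% charcoal/dextran-treated FBS medium were treated 16 h at 37 C with compounds. Beta-lactamase activity was read by CCF4 ratio (460/530 nm). Response was normalized to 2 uM rosiglitazone (100%) and DMSO, then Hill-fitted for EC50 and efficacy.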
Peroxisome proliferator-activated receptor gamma (Homo sapiens), sequence (P37231 whole entry, looked up): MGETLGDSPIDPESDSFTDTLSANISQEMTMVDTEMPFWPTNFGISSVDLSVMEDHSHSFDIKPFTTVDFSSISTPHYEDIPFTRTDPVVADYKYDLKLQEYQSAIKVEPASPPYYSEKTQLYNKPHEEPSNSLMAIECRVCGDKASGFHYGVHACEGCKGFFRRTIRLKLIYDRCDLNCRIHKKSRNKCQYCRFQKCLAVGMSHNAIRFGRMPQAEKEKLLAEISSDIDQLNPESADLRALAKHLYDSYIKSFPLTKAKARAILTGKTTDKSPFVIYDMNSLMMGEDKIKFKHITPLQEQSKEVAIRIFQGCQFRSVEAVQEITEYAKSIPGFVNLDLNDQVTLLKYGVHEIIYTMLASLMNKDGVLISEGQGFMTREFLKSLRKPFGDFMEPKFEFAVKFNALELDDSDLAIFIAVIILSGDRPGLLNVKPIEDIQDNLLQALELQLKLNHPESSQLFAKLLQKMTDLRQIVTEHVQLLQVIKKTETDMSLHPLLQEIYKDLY
For `CCNc1nc(Cl)nc(NC(C)C)n1`, the outcome was inactive.
Consider `ClC1=C(Cl)C2(Cl)C3C4CC(C5OC45)C3C1(Cl)C2(Cl)Cl` (configuration not stated), for which the “activation” value was 0.0346% (inactive).
Take `ClC(Cl)=C(c1ccc(Cl)cc1)c1ccc(Cl)cc1`: the outcome was inactive.
For `ClC1=C(Cl)C2(Cl)C3C4C=CC(C4)C3C1(Cl)C2(Cl)Cl` (configuration not stated), the “activation” value is -12.4% (inactive).
Regarding `COC(=O)NC(=S)Nc1ccccc1NC(=S)NC(=O)OC`, the “activation” value is 9.88% (inactive).
On the same count and under the same terms, the value for `C/C=C/c1ccc2c(c1)OCO2` was 0.937% (inactive); that for `COP(=S)(OC)Oc1ccc([N+](=O)[O-])cc1` was -4.65% (inactive); that for `C=CCc1ccc(OC)cc1` was 2.08% (inactive).
Take `CNC(=O)O/N=C/C(C)(C)SC`: the outcome was inactive.
As to `c1ccc(N=Nc2ccccc2)cc1`, the result was inactive.
`CCc1cccc(CC)c1N(COC)C(=O)CCl`: the “activation” value was -13.9% (inactive).
